Reference: PubChem BioAssay
For some assays here: Potency and affinity values are given separately. Calls of active or inactive are those of the source. Unless noted, the rule behind the calls is not given here.

Experiments:
[1] = antimalarial activity against Dd2 strain (AID 2302;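 active = growth inhibition above 50% at the single 2 µM test dose, taken to imply half-maximal potency below 2 µM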;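 note: 0% = DMSO untreated growth and 100% = chloroquine plus artemisinin killed control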); details: P. falciparum Dd2 in RBCs, LDH growth readout, 72 h; at 2 µM; hits give high values
[2] = HepG2 cytotoxicity, primary screen, cytotoxicity control for P. falciparum antimalarial project, cell-based, ATP luminescence (AID 2303;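 active = inhibition above 50%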;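 note: 0% = DMSO wells and 100% = digitonin-killed cells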); details: HepG2 viability, 24-48 h, at 10 µM, hits give high values
[3] = target: L-lactate dehydrogenase (Plasmodium falciparum (isolate CDC / Honduras)) (UniProt Q27743); assay: PfLDH activity inhibition – cell lysate, 3D7 strain, counter-screen for P. falciparum growth inhibition project (AID 2304);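 note: 0% = vehicle and 100% = reference inhibitor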; details: P. falciparum 3D7 crude extract, LDH APAD/NBT absorbance; at 2 µM; hits give high values
[4] = inhibition of 3D7 malaria parasite growth – strain 3D7 (AID 2306);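 note: 0% = DMSO wells and 100% = chloroquine plus artemisinin control wells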; details: P. falciparum 3D7 erythrocytic growth, LDH absorbance, 72 h; at 2 µM; hits give high values
[5] = target: Calcium-dependent protein kinase 1 (Plasmodium falciparum (isolate 3D7)) (UniProt P62344); assay: PfCDPK1 kinase inhibitors, biochemical, TCAMS library (AID 1159585; cut-off not given, nearly all actives have IC50 up to about 0.98 µM;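 note: inhibitors leave more ATP so luminescence rises with inhibition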); details: recombinant PfCDPK1, Kinase-Glo ATP depletion luminescence
[6] = target: Plasmodium falciparum protein kinase 6 (PK6, PF3D7_1337100) (UniProt Q8IDW1); assay: PfPK6 kinase inhibitors, biochemical, TCAMS library (AID 1159586); details: recombinant PfPK6, Kinase-Glo ATP depletion luminescence
[7] = target: Protein kinase 7 (PK7), Plasmodium falciparum 3D7 (PF3D7_0213400) (UniProt Q7YTF7); assay: inhibition of Plasmodium PK7 catalytic activity – biochemical, TCAMS antimalarial set, Kinase-Glo luminescence (AID 1159587); details: recombinant PfPK7, Kinase-Glo ATP depletion luminescence
[8] = target: Calcium-dependent protein kinase 4 (Plasmodium falciparum (isolate 3D7)) (UniProt Q8IBS5); assay: PfCDPK4 kinase inhibitors, biochemical, TCAMS library (AID 1159588; cut-off not given, nearly all actives have IC50 up to about 0.91 µM); details: recombinant PfCDPK4, Kinase-Glo ATP depletion luminescence
Calcium-dependent protein kinase 4 (Plasmodium falciparum (isolate 3D7)), sequence (Q8IBS5 whole entry, looked up): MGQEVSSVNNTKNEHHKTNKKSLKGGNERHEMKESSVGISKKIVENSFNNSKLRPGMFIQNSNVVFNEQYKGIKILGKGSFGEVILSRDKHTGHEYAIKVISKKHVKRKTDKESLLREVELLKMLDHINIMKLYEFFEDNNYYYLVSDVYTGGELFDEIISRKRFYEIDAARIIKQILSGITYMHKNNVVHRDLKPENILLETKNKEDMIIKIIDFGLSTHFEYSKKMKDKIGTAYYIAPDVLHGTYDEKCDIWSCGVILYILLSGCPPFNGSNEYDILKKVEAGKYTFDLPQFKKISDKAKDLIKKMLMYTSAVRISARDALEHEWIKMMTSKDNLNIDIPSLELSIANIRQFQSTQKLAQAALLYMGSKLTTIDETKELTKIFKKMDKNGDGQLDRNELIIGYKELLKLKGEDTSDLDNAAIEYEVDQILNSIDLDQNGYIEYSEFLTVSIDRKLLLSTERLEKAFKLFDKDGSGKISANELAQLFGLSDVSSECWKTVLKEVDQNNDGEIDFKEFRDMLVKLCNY

Calcium-dependent protein kinase 1 (Plasmodium falciparum (isolate 3D7)), sequence (P62344 whole entry, looked up): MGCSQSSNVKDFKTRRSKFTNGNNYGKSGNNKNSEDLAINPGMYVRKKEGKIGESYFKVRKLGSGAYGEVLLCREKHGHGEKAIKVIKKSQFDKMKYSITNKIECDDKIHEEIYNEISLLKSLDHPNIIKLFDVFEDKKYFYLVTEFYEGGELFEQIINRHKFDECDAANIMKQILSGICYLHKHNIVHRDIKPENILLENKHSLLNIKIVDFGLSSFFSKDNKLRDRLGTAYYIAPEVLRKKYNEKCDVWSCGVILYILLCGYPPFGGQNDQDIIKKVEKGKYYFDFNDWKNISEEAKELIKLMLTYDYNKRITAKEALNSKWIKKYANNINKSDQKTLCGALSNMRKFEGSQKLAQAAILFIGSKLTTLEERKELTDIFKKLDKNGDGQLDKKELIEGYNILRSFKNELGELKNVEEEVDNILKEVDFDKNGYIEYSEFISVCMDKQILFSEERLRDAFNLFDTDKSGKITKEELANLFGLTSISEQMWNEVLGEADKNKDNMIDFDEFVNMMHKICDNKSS
Plasmodium falciparum protein kinase 6 (PK6, PF3D7_1337100), sequence (Q8IDW1 1-305): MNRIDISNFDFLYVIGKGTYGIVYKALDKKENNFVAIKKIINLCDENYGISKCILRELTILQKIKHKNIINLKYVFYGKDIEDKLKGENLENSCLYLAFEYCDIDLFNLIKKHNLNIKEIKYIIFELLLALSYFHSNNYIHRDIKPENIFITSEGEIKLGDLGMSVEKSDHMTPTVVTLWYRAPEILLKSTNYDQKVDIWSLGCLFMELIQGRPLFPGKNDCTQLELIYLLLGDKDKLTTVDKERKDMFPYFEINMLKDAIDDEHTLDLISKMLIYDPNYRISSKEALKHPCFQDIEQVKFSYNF
Protein kinase 7 (PK7), Plasmodium falciparum 3D7 (PF3D7_0213400), sequence (Q7YTF7 1-343): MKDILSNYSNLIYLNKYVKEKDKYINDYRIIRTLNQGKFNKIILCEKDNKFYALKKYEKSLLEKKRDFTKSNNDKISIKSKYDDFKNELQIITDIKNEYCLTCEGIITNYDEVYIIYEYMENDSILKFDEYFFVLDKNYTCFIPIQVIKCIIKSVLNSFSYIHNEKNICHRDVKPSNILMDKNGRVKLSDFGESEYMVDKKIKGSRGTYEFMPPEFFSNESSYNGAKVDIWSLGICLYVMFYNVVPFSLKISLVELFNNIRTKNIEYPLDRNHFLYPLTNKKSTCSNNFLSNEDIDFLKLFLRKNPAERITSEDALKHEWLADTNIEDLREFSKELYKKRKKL
L-lactate dehydrogenase (Plasmodium falciparum (isolate CDC / Honduras)), sequence (Q27743 whole entry, looked up): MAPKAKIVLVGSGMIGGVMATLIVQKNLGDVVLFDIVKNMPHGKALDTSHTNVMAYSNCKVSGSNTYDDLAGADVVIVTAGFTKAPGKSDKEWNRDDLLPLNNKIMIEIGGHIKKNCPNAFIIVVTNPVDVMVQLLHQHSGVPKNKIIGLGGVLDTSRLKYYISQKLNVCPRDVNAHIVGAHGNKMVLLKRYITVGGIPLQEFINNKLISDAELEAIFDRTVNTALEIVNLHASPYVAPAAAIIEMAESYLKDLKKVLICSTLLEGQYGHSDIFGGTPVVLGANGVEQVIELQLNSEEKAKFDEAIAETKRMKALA

COc1c(OC)c(OC)c2ccccc2c1CCNCCCCNCCc1c(OC)c(OC)c(OC)c2ccccc12
active: growth inhibition [1] 72% | inhibition [2] 100% | growth inhibition [4] 99%
inactive: inhibition [3] -3% | outcome [5] | outcome [6] | outcome [7] | outcome [8]

CC(C)CCn1c(Sc2ccc(C#N)c([N+](=O)[O-])c2)nnc1-c1ccc(Cl)cc1
active: growth inhibition [4] 90%
inactive: growth inhibition [1] 39% | inhibition [2] 25% | inhibition [3] -1% | outcome [5] | outcome [6] | outcome [7] | outcome [8]

O=C(CCCCCNC(=O)c1ccc(O)c(-c2ccc(Cl)c(Cl)c2)c1)NCc1cccc(C(F)(F)F)c1
active: growth inhibition [4] 92%
inactive: growth inhibition [1] 10% | inhibition [2] 2% | inhibition [3] 2% | outcome [5] | outcome [6] | outcome [7] | outcome [8]

COc1ccc(-c2ccc(NC(=O)c3ccc(C#N)cc3)cc2)cc1CN1CCC(O)CC1
active: growth inhibition [4] 94%
inactive: growth inhibition [1] 28% | inhibition [2] 24% | inhibition [3] 7% | outcome [5] | outcome [6] | outcome [7] | outcome [8]

Fc1ccc(-c2cc3ncnc(N4CCN(CCN5CCCC5)CC4)c3s2)cc1
active: growth inhibition [4] 98%
inactive: growth inhibition [1] 40% | inhibition [2] 25% | inhibition [3] -1% | outcome [5] | outcome [6] | outcome [7] | outcome [8]

COc1ccc2nccc([C@@H](O)CN3CCC(NCc4nc5ccccc5[nH]4)CC3)c2c1
active: growth inhibition [4] 92%
inactive: growth inhibition [1] 2% | inhibition [2] 41% | inhibition [3] 4% | outcome [5] | outcome [6] | outcome [7] | outcome [8]

CC(=O)c1cccc(S(=O)(=O)NCCCNc2nc3cc(C)cc(C)c3cc2C#N)c1
active: growth inhibition [1] 75% | growth inhibition [4] 95%
inactive: inhibition [2] 11% | inhibition [3] 1% | outcome [5] | outcome [6] | outcome [7] | outcome [8]

Cc1cc(CN2CC[C@H](NC(=O)c3ccc(Cl)c(Cl)c3)C2)ccc1OCCN1CCCC1
active: growth inhibition [1] 92% | inhibition [2] 56% | growth inhibition [4] 101%
inactive: inhibition [3] 0% | outcome [5] | outcome [6] | outcome [7] | outcome [8]

O=C(Nc1cccc(-c2nc3ccccc3[nH]2)c1)c1cccc(NC(=O)c2ccco2)c1
active: growth inhibition [4] 91%
inactive: growth inhibition [1] 45% | inhibition [2] 9% | inhibition [3] 0% | outcome [5] | outcome [6] | outcome [7] | outcome [8]

COc1ccccc1NC(=S)N/N=C/c1ccc(O)cc1O
active: growth inhibition [1] 80% | growth inhibition [4] 89%
inactive: inhibition [2] 35% | inhibition [3] -5% | outcome [5] | outcome [6] | outcome [7] | outcome [8]

Clc1ncnc2scc(-c3ccc(Br)cc3)c12
active: growth inhibition [1] 96% | growth inhibition [4] 95%
inactive: inhibition [2] -3% | inhibition [3] -2% | outcome [5] | outcome [6] | outcome [7] | outcome [8]

CN1CCCN(Cc2cccc(-c3cccc(NC(=O)c4ccc(Cl)cc4)c3)c2)CC1
inactive: growth inhibition [1] 44% | inhibition [2] 35% | inhibition [3] 2% | outcome [5] | outcome [6] | outcome [7] | outcome [8]
active: growth inhibition [4] 100%

O=C(NCCN1CCN(S(=O)(=O)c2ccc(OC3CCNCC3)c(Br)c2)CC1)c1ccc(Cl)c(Cl)c1
inactive: growth inhibition [1] -3% | inhibition [2] 1% | inhibition [3] -3% | outcome [5] | outcome [6] | outcome [7] | outcome [8]
active: growth inhibition [4] 89%

Cc1cccn2c(=O)c3cc(C(=O)NC4CCCCC4)c(=N)n(CCCn4ccnc4)c3nc12
inactive: growth inhibition [1] 8% | inhibition [2] 1% | inhibition [3] -1% | outcome [5] | outcome [6] | outcome [7] | outcome [8]
active: growth inhibition [4] 102%

CCN(C(=O)CSc1cc(C)c2cc(C)cc(C)c2n1)C1CCS(=O)(=O)C1 (stereo not given)
active: growth inhibition [1] 82% | growth inhibition [4] 97%
inactive: inhibition [2] 5% | inhibition [3] -1% | outcome [5] | outcome [6] | outcome [7] | outcome [8]

Cc1c(S(=O)(=O)Nc2ccc3ccn(CCN(C)C)c3c2)sc2ccc(Cl)cc12
inactive: inhibition [2] 15% | inhibition [3] 0% | outcome [5] | outcome [6] | outcome [7] | outcome [8]
active: growth inhibition [1] 94% | growth inhibition [4] 98%

CCc1c(CCNCCCCCNCCc2ccc(OC)c(OC)c2CC)ccc(OC)c1OC
active: inhibition [2] 59% | growth inhibition [4] 101%
inactive: growth inhibition [1] 1% | inhibition [3] -1% | outcome [5] | outcome [6] | outcome [7] | outcome [8]

COc1ccc2c(c1)Sc1ccccc1C(N1CCN(CCO)CC1)C2 (stereo not given)
active: growth inhibition [4] 95%
inactive: growth inhibition [1] 4% | inhibition [2] 11% | inhibition [3] -3% | outcome [5] | outcome [6] | outcome [7] | outcome [8]

CCc1cccc(OCCCON2C(N)=NC(N)=NC2(C)C)c1
inactive: inhibition [3] 5% | outcome [5] | outcome [6] | outcome [7] | outcome [8]
active: growth inhibition [1] 94% | inhibition [2] 63% | growth inhibition [4] 95%

NC(N)=NCCN(Cc1ccccc1)c1ccccc1
active: growth inhibition [1] 98% | growth inhibition [4] 100%
inactive: inhibition [2] 8% | inhibition [3] 3% | outcome [5] | outcome [6] | outcome [7] | outcome [8]

COc1cccc2c(Nc3ccccc3C)nc(Nc3ccccc3C)nc12
active: growth inhibition [4] 95%
inactive: growth inhibition [1] 36% | inhibition [2] 9% | inhibition [3] 4% | outcome [5] | outcome [6] | outcome [7] | outcome [8]

CCN(CC)S(=O)(=O)c1ccc(C(=O)Oc2ccccc2N(Cc2ccc(OC)cc2)C2=NS(=O)(=O)c3ccccc32)cc1
active: growth inhibition [1] 63% | growth inhibition [4] 98%
inactive: inhibition [2] 0% | inhibition [3] -3% | outcome [5] | outcome [6] | outcome [7] | outcome [8]

NS(=O)(=O)c1cccc(Br)c1
active: growth inhibition [4] 98%
inactive: growth inhibition [1] -5% | inhibition [2] 0% | inhibition [3] 0% | outcome [5] | outcome [6] | outcome [7] | outcome [8]

CC1(C)N=C(N)N=C(N)N1OCCCCOc1ccc(Cl)cc1C1CCCCC1
active: growth inhibition [1] 97% | inhibition [2] 56% | growth inhibition [4] 93%
inactive: inhibition [3] 2% | outcome [5] | outcome [6] | outcome [7] | outcome [8]

N#Cc1ccc(NC(=NC2CCN(Cc3ccccc3)CC2)Nc2ccccc2Cl)c(O)c1
inactive: inhibition [2] 31% | inhibition [3] 0% | outcome [5] | outcome [6] | outcome [7] | outcome [8]
active: growth inhibition [1] 97% | growth inhibition [4] 101%

c1ccc(CNCCn2c(-c3ccc4c(c3)CCO4)nc3c(N4CCCC4)cccc32)cc1
active: growth inhibition [1] 85% | growth inhibition [4] 82%
inactive: inhibition [2] 9% | inhibition [3] -4% | outcome [5] | outcome [6] | outcome [7] | outcome [8]

COc1ccccc1N1CCN(c2cccc(F)c2C#N)CC1
active: growth inhibition [1] 59% | growth inhibition [4] 85%
inactive: inhibition [2] -2% | inhibition [3] -2% | outcome [5] | outcome [6] | outcome [7] | outcome [8]

O=C(/C=C/c1ccc(I)cc1)NCCCCCN1CCC(c2c[nH]c3ccc(O)cc23)CC1
active: growth inhibition [4] 97%
inactive: growth inhibition [1] 1% | inhibition [2] 14% | inhibition [3] 2% | outcome [5] | outcome [6] | outcome [7] | outcome [8]

O=C1c2ccccc2C(=O)N1CCOc1c(Br)cc(Br)cc1CNCCCNc1cc(=O)c2ccccc2[nH]1
active: growth inhibition [4] 92%
inactive: growth inhibition [1] 12% | inhibition [2] 10% | inhibition [3] -6% | outcome [5] | outcome [6] | outcome [7] | outcome [8]

O=C(N[C@H]1CCN(Cc2ccc(OCCN3CCCC3)c(Cl)c2)C1)c1ccc(Cl)c(Cl)c1
active: inhibition [2] 68% | growth inhibition [4] 101%
inactive: growth inhibition [1] 46% | inhibition [3] -1% | outcome [5] | outcome [6] | outcome [7] | outcome [8]

COc1cc2nc(C)nc(Nc3ccc(Oc4ccccc4)cc3)c2cc1OC
inactive: inhibition [2] -8% | inhibition [3] 6% | outcome [5] | outcome [6] | outcome [7] | outcome [8]
active: growth inhibition [1] 72% | growth inhibition [4] 101%

OC(c1n[nH]c(=S)n1-c1ccccc1)C(O)c1n[nH]c(=S)n1-c1ccccc1 (stereo not given)
inactive: inhibition [2] 18% | inhibition [3] 4% | outcome [5] | outcome [6] | outcome [7] | outcome [8]
active: growth inhibition [1] 89% | growth inhibition [4] 92%

CN(C)CCCNc1ncnc2c1[nH]c1ccc(F)cc12
active: growth inhibition [4] 100%
inactive: growth inhibition [1] -1% | inhibition [2] 14% | inhibition [3] 1% | outcome [5] | outcome [6] | outcome [7] | outcome [8]

CC(C)Cn1c(Sc2ccc(C#N)c([N+](=O)[O-])c2)nnc1-c1ccccc1Cl
inactive: growth inhibition [1] 46% | inhibition [2] 18% | inhibition [3] 2% | outcome [5] | outcome [6] | outcome [7] | outcome [8]
active: growth inhibition [4] 93%

O=C(Nc1cccc(CN2CCCN(Cc3ccc(O)cc3)CC2)c1)c1ccc(Cl)c(Cl)c1
inactive: inhibition [2] 22% | inhibition [3] -1% | outcome [5] | outcome [6] | outcome [7] | outcome [8]
active: growth inhibition [1] 81% | growth inhibition [4] 103%

Cc1ccc(NC(=O)c2cccc(CN3CCCN(Cc4cccc(O)c4)CC3)c2)cc1
active: growth inhibition [4] 82%
inactive: growth inhibition [1] 3% | inhibition [2] 22% | inhibition [3] 1% | outcome [5] | outcome [6] | outcome [7] | outcome [8]

COc1ccc(CNC(=O)c2cnc3c(O)cccc3c2Nc2cccc(NC(=O)c3ccc(-c4ccccc4)cc3)c2)cc1
active: growth inhibition [1] 83% | growth inhibition [4] 90%
inactive: inhibition [2] 42% | inhibition [3] 6% | outcome [5] | outcome [6] | outcome [7] | outcome [8]

CCc1cccc(NC(=O)c2ccc(CN3CCCN(CC4CCCCC4)CC3)cc2)c1
inactive: growth inhibition [1] 36% | inhibition [2] 44% | inhibition [3] 0% | outcome [5] | outcome [6] | outcome [7] | outcome [8]
active: growth inhibition [4] 84%

CCn1ccc2c(N3CCCS3(=O)=O)cc(C(=O)N[C@@H](Cc3ccccc3)[C@H](O)CNC(C)(C)CCCC(C)C)cc21
active: growth inhibition [1] 98% | growth inhibition [4] 97%
inactive: inhibition [2] 8% | inhibition [3] 0% | outcome [5] | outcome [6] | outcome [7] | outcome [8]

Cc1ccc2c(O)c([N+](=O)[O-])c(=O)[nH]c2c1
inactive: growth inhibition [1] -1% | inhibition [2] 3% | inhibition [3] -4% | outcome [5] | outcome [6] | outcome [7] | outcome [8]
active: growth inhibition [4] 98%
